IP6K1 inhibitor = inhibitors of human IP6K1 | AID 1645851 | activity change, % (series mostly up to about 58 µM) | actives 0.81% (n = 140,000) | IP6K1 kinase, ADP-Glo luminescence, 2 h; active compounds read low; in the data active = activity change below about -25%; also: % is scaled to controls: 0 for no effect and ±100 for the full control effect
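ADP-Glo luminescence measures ADP made by human IP6K1 during a 2 h RT reaction with ATP/IP6 (mix at 1.3 mM/130 uM); top library doses 57.5 and 19.1 uM final.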
KDM5B inh = KDM5B demethylase inhibition; AID 1347165; KDM5B demethylase, FDH-coupled NADH fluorescence (FDH is formaldehyde dehydrogenase); Q9UGL1; Potency, µM (top dose mostly 57.7 µM), actives largely listed as inhibitors; actives 2.6% (n = 220,000); also: potency is read from the fitted curve at half-maximal effect; 0% is about no effect; nearly all actives have a fitted effect of over 70% in size
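Compound dilutions met 200 nM (final) KDM5BΔAP for 10 min at room temperature before substrate addition. The substrate mix held 12.5 µM H3K4me3 with cofactors 25 µM α-ketoglutarate and 50 µM Fe²⁺. NADH signal gain over 30 min defined activity.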
SNCA expr inh = SNCA gene expression inhibition; HEK-293 SNCA-luciferase knock-in, luminescence, 24 h; Potency, µM (top dose mostly 57.2 µM), for inactives: at the top dose activity change, negative = inhibition, hits mostly inhibitors; actives 0.17% (n = 140,000); AID 1671194;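 also: potency is read from the fitted curve at half-maximal effect; plate controls were DMSO cells for no effect and cell-free wells for full effect; nearly all actives have a fitted effect of over 45% in size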
SNCA viab count = cell viability loss counter-screen; HEK-293-SNCA-luc viability, GF-AFC fluorescence, 24 h; Potency, µM (highest dose often 57.1 µM), for inactives: at the highest dose activity change, negative = cytotoxicity, most hits filed as cytotoxic; actives 0.12% (n = 150,000);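 also: potency is read from the fitted curve at half-maximal effect; 0% = DMSO-treated cells and -100% = medium-only wells without cells; nearly all actives have a fitted effect of over 30% in size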
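HEK-293-SNCA-luc cells (1500/well) plated 24 h, then exposed 24 h to a dilution series; GF-AFC added 30 min at 37C, fluorescence 405/540 nm; normalised to medium-only and DMSO wells, Hill fit.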
An asterisk follows results filed as active; i = inactive; ? = inconclusive; . = no result given; [ ] = remark or other dose. In the library only some 2.9% were active in any assay of this set; here they are far more common. Unless noted, calls follow the shape of the dose curve; as a rule, active = well fitted curve in the direction sought with a large enough effect; inconclusive = small, poorly fitted or top-dose-only effect, or another doubt; inactive = no such curve, though single readings can be large; an effect the other way counts as inactive or inconclusive.

SMILES | IP6K1 inhibitor | KDM5B inh | SNCA expr inh | SNCA viab count
O=C([C@@H]1C[C@H](F)CN1C(=O)Nc1ccccc1C(F)(F)F)N1CCCCC1 | 0.0 | i | 3.3% | 13.9%
O=C1COc2ccc(-c3cc(F)cc(F)c3)nc2CN1Cc1ccccc1 | -5.6 | 31.6µM* | -12.7%[87.6 µM] | 0.8%[87.6 µM]
CCCNC(=O)CC(c1ccccc1OC)c1c[nH]c2c(CC)cccc12 (centres undefined) | -9.5 | 31.6µM* | -9.3% | 0.7%
CCc1ccc(NC(=O)Cn2c(=O)n(-c3cccc(OC)c3)c(=O)c3c(C)c(C(=O)N(C)C)sc32)cc1 | 22.5 | i | -16.2% | 3.5%
Cc1ccc(-c2ccc3ncn(Cc4ccccn4)c(=O)c3n2)c(C)c1 | 4.5 | 31.6µM* | -3.5%[87.6 µM] | -6.1%[87.6 µM]
CO[C@H]1COCCN(C(=O)c2ccc(C#N)cc2)C1 | 6.0 | i | -16.4%[87.6 µM] | 3.0%[87.6 µM]
COc1cc(NC(=O)CSc2nc3c(=O)[nH]cnc3n2-c2ccc(C)cc2)cc(OC)c1 | . | i | . | .
CCCNC(=O)CN1CCN(c2ncc(NC(=O)c3ccc(Cl)cc3)cc2C(=O)O)CC1 | -22.8 | ? | 38.1% | -3.4%
CN(C)c1ccc(CN[C@H]2C[C@H]3C(=O)NC[C@@H](CCC(=O)N4CCCC4)N3C2)cc1 | -11.3 | ? | 8.8%[87.6 µM] | 2.9%[87.6 µM]
CC(C)c1nc2ccc(C(=O)NCCCN3CCN(c4ccc(F)cc4)CC3)cc2o1 | 17.1 | i | 0.4% | 10.3%
c1cn(CCc2noc(C3CCCO3)n2)c(-c2nc3c(s2)CCCC3)n1 (centres undefined) | 3.3 | 31.6µM* | 3.5% | -3.5%
Cn1ncc(N2CCC(CNC(=O)c3cccc4ccnn34)C2)cc1=O (centres undefined) | -3.1 | 28.2µM* | -3.5% | 7.1%
CCC(=O)N1Cc2ccccc2CC2(CCCCN2CC)C1 (centres undefined) | -11.0 | 100µM* | -1.7%[87.6 µM] | -9.2%[87.6 µM]
Cc1ccccc1-c1nccc2c(=O)cc(-c3cccnc3)oc12 | -23.1 | 39.8µM* | -13.0%[87.6 µM] | -17.7%[87.6 µM]
O=C(c1ccc2nc(-c3ccccc3)cn2c1)N1CCOC(C(F)(F)F)C1 (centres undefined) | 7.4 | 31.6µM* | 45.1% | -2.3%
C#CCNC(=O)C[C@@H]1c2nc(NC(=O)C(C)(C)C)sc2C[C@@H]2[C@](C)(CO)[C@H](O)CC[C@]21C | -5.7 | i | -13.4% | -0.8%
CCN(C(=O)c1cccc(F)c1F)[C@@H]1CCN(c2ncccc2C#N)C[C@H]1O | 12.7 | 28.2µM* | -4.0% | 1.9%
CN1CCC2(C1)CN(Cc1ccccc1)c1ccc(C(=O)NCCOc3ccccc3)cc12 (centres undefined) | -0.5 | 28.2µM* | 19.7% | 4.1%
c1ccc(-c2cc3c(cn2)NCCN(CC2CC2)C3)cc1 | -6.7 | 35.5µM* | 78.4%[87.6 µM] | -24.3%[87.6 µM]
CN(C)[C@@H]1CN(C(=O)c2ccoc2)CC[C@]1(O)c1ccccc1 | 21.4 | i | 1.3% | 9.6%
CC(=O)N1CCCC2(C1)CN(C)c1ccc(C(=O)NCC3CC3)cc12 (centres undefined) | -1.6 | 28.2µM* | 24.6%[87.6 µM] | 2.8%[87.6 µM]
CCCCCOc1ccccc1C(=O)NCCCCCC(=O)O | . | i | . | .
COc1ccc(-c2cc(-c3cccnc3)c3cncn3c2)cn1 | -15.2 | ? | 23.1%[87.6 µM] | -11.4%[87.6 µM]
COc1ccccc1-c1cc(-c2cccs2)nc2c(C)noc12 | -19.0 | 35.5µM* | -15.5%[87.6 µM] | 0.8%[87.6 µM]
O=c1c2cccnc2n(Cc2cccc(F)c2)c(=O)n1Cc1ccc(F)cc1 | 14.1 | ? | -4.9% | ?
SMILES | IP6K1 inhibitor | KDM5B inh | SNCA expr inh | SNCA viab count
Fc1ccccc1CNc1cc(Cl)nc2ccnn12 | 8.9 | i | -13.2%[87.6 µM] | 12.0%[87.6 µM]
COc1ccccc1NC(=O)C1=C(C)Nc2nc(CCCO)nn2C1c1cccc(O)c1 (centres undefined) | 2.6 | ? | 11.0% | -0.5%
COc1ccc(CN2C[C@H](O)C[C@H]2c2nc(-c3cccc(C)c3)no2)c2ccccc12 | -13.2 | 22.4µM* | 113.6%[87.6 µM] | -6.9%[87.6 µM]
Cc1ccc(C(=O)NC[C@H]2O[C@@H](CC(=O)N3CCN(c4ccccn4)CC3)[C@H](O)[C@@H]2O)cc1 | 22.5 | i | 7.2% | -6.1%
CN1CCOc2c(C(=O)NCCC(N)=O)cc(-c3ccccc3)cc21 | -9.9 | 35.5µM* | 8.1%[87.6 µM] | -13.0%[87.6 µM]
NC(=O)CN1CCC(C(=O)NCc2cn3cccnc3n2)CC1 | 21.4 | 28.2µM* | -21.2% | 0.0%
CCOc1cc(C(=O)N2CCn3c4c(c5cc(C)ccc53)CCCC42)cc(OCC)c1OCC (centres undefined) | -1.2 | i | 0.7% | -20.4%
CCc1ccc(Cn2c(CNS(=O)(=O)c3ccc(F)c(Cl)c3)nc3cccnc32)cc1 | -4.5 | i | -2.0% | 6.3%
C=CCNC(=O)N[C@H]1CO[C@H]2[C@@H]1OC[C@@H]2Nc1nccc(-c2ccccc2OC)n1 | -3.0 | 28.2µM* | -3.1%[87.6 µM] | 6.3%[87.6 µM]
CCn1nccc1C(=O)N1CCC2(CC1)CCC(O)(CN(C)C)CC2 | 5.2 | 20µM* | 5.7% | 7.5%
Cc1nn2c(c1-c1cccnc1N1CCOCC1)N(CC1CC1)CCC2 | 8.3 | 35.5µM* | 1.0%[87.6 µM] | 9.6%[87.6 µM]
O=C(NCCN1CCCCC1)c1cccnc1N1CC2CC(C1)[C@H]1CCCC(=O)N1C2 (some centres undefined) | -1.5 | 28.2µM* | ? | -9.2%
Cc1nn(C(=O)c2ccccc2)c(C)c1Sc1ccc(Cl)cc1 | -10.9 | i | ? | 20µM*
O=C(NCc1cccs1)C1(c2ccc(Cl)cc2)CCOCC1 | 2.7 | i | -10.1% | -4.9%
O=C(Nc1ccc(-c2nnc3n2CCCC3)cc1)c1cc(-c2ccccc2)n[nH]1 | -3.6 | 31.6µM* | 32.7% | 7.4%
CCc1ccccc1N1CC(c2nc3ccccc3n2CCCCOc2ccccc2OC)CC1=O (centres undefined) | -12.7 | ? | 21.5% | 2.4%
O=C(NCc1ccc(Cl)cc1)c1ccc2nc(-c3ccncc3)oc2c1 | 6.7 | . | 33.3%[87.6 µM] | 1.4%[87.6 µM]
CCc1c(C)cc(C(=O)N[C@@H]2[C@@H](Cc3ccccc3)[C@H]3OCC[C@@H]23)c(=O)n1C | 10.6 | 28.2µM* | 6.3% | -4.0%
O=C1NCCCCCCN(C(=O)c2cc(C3CC3)[nH]n2)[C@H]2CCCC[C@@H]12 | -8.6 | ? | 12.8% | 6.2%
O=C(NCc1ccc(Cl)cc1)c1noc(-c2ccc3c(c2)OCO3)n1 | -3.0 | ? | 52.0% | -2.8%
COc1cncc(Nc2cnc3ccc(N(C)Cc4ccc(F)cc4)nn23)c1 | -12.9 | 35.5µM* | ? | -0.8%[87.6 µM]
COc1ccc(N2CC(c3noc(-c4ccc(N(C)C)cc4)n3)CC2=O)cc1 (centres undefined) | 4.6 | 35.5µM* | 4.6% | 8.3%
CCN(CC)CCNC(=O)c1ccc2c(c1)N(S(C)(=O)=O)CC2 | 0.3 | 28.2µM* | 36.0% | 7.6%
N#Cc1cccnc1N1CCC(NC(=O)c2ccc3cccc(F)c3n2)CC1 | 19.5 | 28.2µM* | 17.4% | 4.4%
O[C@@H]1CCN(Cc2nc(C3(O)CCN(CC4CC4)CC3)cs2)C1 | -5.0 | i | -1.0%[87.6 µM] | 1.1%[87.6 µM]
Cc1noc(C)c1-c1cc2c(cc(-c3ccccc3)n2C)c(Nc2ccncn2)n1 | -7.9 | 35.5µM* | -22.8%[87.6 µM] | ?

Screening data (PubChem)
